These results are taken from PubChem BioAssay (NCI).

Common to all, as to experiment: NCI-60 one-dose screen, 48 h (100 = growth as untreated, 0 = no growth, -100 = all killed)
For one assay, the system named is SR leukemia. The conditions noted are these: 10 µM.
Another assay deals with RPMI-8226 leukemia. The conditions noted are these: 10 µM.
A further assay has as its system OVCAR-8 ovarian. Particulars: 10 µM.
For the next assay, the system named is OVCAR-5 ovarian. The conditions noted are these: 10 µM.
Another assay has as its system OVCAR-4 ovarian. The conditions noted are these: 10 µM.
The test system of another assay is SK-OV-3 ovarian. The conditions noted are these: 10 µM.
In a further assay the test system is IGROV1 ovarian. Particulars: 10 µM.
The test system of another assay is OVCAR-3 ovarian. The conditions noted are these: 10 µM.
For another assay, the system named is HS 578T breast. The conditions noted are these: 10 µM.
In a further assay the test system is NCI/ADR-RES ovarian. Particulars: 10 µM.
Another assay relates to T-47D breast. The conditions noted are these: 10 µM.
Another assay has as its system BT-549 breast. The conditions noted are these: 10 µM.
The test system of another assay is MDA-MB-435 melanoma. The conditions noted are these: 10 µM.
A further assay relates to SW-620 colon. Particulars: 10 µM.
A further assay concerns MCF7 breast. The conditions noted are these: 10 µM unless noted.
A further assay deals with HCT-116 colon. Particulars: 10 µM.
In a further assay the test system is HCC-2998 colon. Particulars: 10 µM.
The subject of the next assay is KM12 colon. Particulars: 10 µM.

The panel holds about 83,000 compounds, 20% with a hit somewhere; the sample as a whole holds those more often.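 Negative percent growth values reflect cell death: -40 means 40% of the cells present at the start died, and -100 means all died.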 Unmarked numbers belong to inactive results. The source made the active and inactive calls. How the source made its calls: active means growth percent below 10; inactive means the rest.

Turning to `CC1(O)CCCCC1O` (configuration not stated), the growth is 103% in the assay on SR leukemia; 98.6% in the assay with RPMI-8226 leukemia; 105% in the assay on OVCAR-8 ovarian; 103% in the assay on OVCAR-5 ovarian; 107% in the assay on OVCAR-4 ovarian; 101% with SK-OV-3 ovarian. For the same compound, the growth in the assay on IGROV1 ovarian is 90.9%; in the assay on OVCAR-3 ovarian it was 120%; in the assay on HS 578T breast, 102%; in the assay on NCI/ADR-RES ovarian it was 105%; with T-47D breast, 98.4%; in the assay with BT-549 breast it was 94%. The growth in the assay on MDA-MB-435 melanoma was 117%; in the assay on SW-620 colon, 104%; with MCF7 breast it was 106%; with HCT-116 colon, 101%; with HCC-2998 colon it was 104%; with KM12 colon, 115%.

As to `N#Cc1c(N)sc(=S)c2c1CCCC2`, the growth with SR leukemia is 93.6%; with RPMI-8226 leukemia it was 95.1%; in the assay on OVCAR-8 ovarian it was 103%; in the assay on OVCAR-5 ovarian it was 108%; with OVCAR-4 ovarian it was 102%; in the assay with SK-OV-3 ovarian it was 103%. Besides, the growth is 116% in the assay on IGROV1 ovarian; 113% in the assay on OVCAR-3 ovarian; 104% in the assay with HS 578T breast; 104% in the assay on NCI/ADR-RES ovarian; 95.7% in the assay with T-47D breast; 98.5% with BT-549 breast. Also, the growth in the assay with MDA-MB-435 melanoma is 109%; in the assay with SW-620 colon, 112%; with MCF7 breast, 93.3%; in the assay on HCT-116 colon, 104%; in the assay on HCC-2998 colon it was 106%; with KM12 colon, 110%.

Consider `Clc1ccc(-c2nnc(-c3cccc4ccccc34)o2)cc1`, for which the growth in the assay on SR leukemia is 85.5%; in the assay with RPMI-8226 leukemia, 101%; in the assay with OVCAR-8 ovarian it was 94.7%; in the assay with OVCAR-5 ovarian, 93.3%; in the assay with OVCAR-4 ovarian it was 84.1%; in the assay with SK-OV-3 ovarian it was 91.6%. Besides, the growth is 69.2% in the assay on IGROV1 ovarian; 103% with OVCAR-3 ovarian; 103% in the assay with HS 578T breast; 95.6% in the assay with NCI/ADR-RES ovarian; 53.4% with T-47D breast; 104% in the assay on BT-549 breast. Further, the growth was 96% with MDA-MB-435 melanoma; 93% in the assay with SW-620 colon; 32.2% with MCF7 breast; 93.9% in the assay with HCT-116 colon; 104% in the assay on HCC-2998 colon; 102% in the assay with KM12 colon.

Consider `O=S(=O)(O)CC(O)CN1CCN(CCO)CC1` (configuration not stated), for which the growth was 92.4% in the assay on SR leukemia; 96.3% with RPMI-8226 leukemia; 98.8% in the assay on OVCAR-8 ovarian; 117% in the assay with OVCAR-5 ovarian; 114% in the assay on OVCAR-4 ovarian; 95.3% in the assay with SK-OV-3 ovarian. Moreover, the growth in the assay with IGROV1 ovarian was 124%; in the assay on OVCAR-3 ovarian, 108%; with HS 578T breast, 104%; in the assay on NCI/ADR-RES ovarian, 99.7%; with T-47D breast, 108%; in the assay with BT-549 breast it was 99.3%. The growth in the assay with MDA-MB-435 melanoma is 113%; in the assay with SW-620 colon, 105%; in the assay on MCF7 breast, 96%; with HCT-116 colon, 101%; in the assay on HCC-2998 colon, 89.4%; in the assay on KM12 colon it was 107%.

Turning to `CNS(=O)(=O)c1ccc(Cl)c(Cl)c1`, the growth was 78.1% in the assay with SR leukemia; 136% with RPMI-8226 leukemia; 99.2% with OVCAR-8 ovarian; 98.5% in the assay with OVCAR-5 ovarian; 99.8% in the assay on OVCAR-4 ovarian; 105% in the assay on SK-OV-3 ovarian. Moreover, the growth is 114% with IGROV1 ovarian; 123% in the assay on OVCAR-3 ovarian; 98.9% in the assay with HS 578T breast; 110% with NCI/ADR-RES ovarian; 99.2% in the assay on T-47D breast; 112% in the assay on BT-549 breast. The growth is 98.7% in the assay with MDA-MB-435 melanoma; 104% in the assay on SW-620 colon; 98% with MCF7 breast; 107% with HCT-116 colon; 118% in the assay with HCC-2998 colon; 108% in the assay with KM12 colon.

As to `CCN(CC)c1ccc2nc3ccc(=[N+](CC)CC)cc-3oc2c1`, the growth in the assay on SR leukemia was 22.5%; in the assay on RPMI-8226 leukemia, 6.38% (active); with OVCAR-8 ovarian it was -9.58% (active); in the assay with OVCAR-5 ovarian it was -30.1% (active); with OVCAR-4 ovarian it was -88.7% (active); in the assay with SK-OV-3 ovarian it was -9.43% (active). Further, the growth was -31.8% (active) in the assay on IGROV1 ovarian; -7.91% (active) in the assay on OVCAR-3 ovarian; 58.1% in the assay with HS 578T breast; 90.3% in the assay with NCI/ADR-RES ovarian; -2.86% (active) in the assay with T-47D breast; 48% with BT-549 breast. Besides, the growth with MDA-MB-435 melanoma was -14.7% (active); in the assay with SW-620 colon, 6.33% (active); in the assay with MCF7 breast, -34.9% (active); in the assay on HCT-116 colon it was -40.7% (active); with HCC-2998 colon it was 40.3%; in the assay on KM12 colon, 4.22% (active).

Consider `Cc1cccc(C(=O)N(C(C)C)C(C)C)c1`, for which the growth in the assay with SR leukemia was 110%; in the assay on RPMI-8226 leukemia, 93.1%; in the assay on OVCAR-8 ovarian, 100%; in the assay on OVCAR-5 ovarian it was 98%; in the assay with OVCAR-4 ovarian, 104%; in the assay on SK-OV-3 ovarian, 92.4%. In addition, the growth in the assay on IGROV1 ovarian was 103%; in the assay with OVCAR-3 ovarian, 107%; in the assay with HS 578T breast, 90.6%; in the assay on NCI/ADR-RES ovarian it was 102%; in the assay with T-47D breast it was 83.9%; in the assay with BT-549 breast it was 105%. For the same compound, the growth with MDA-MB-435 melanoma was 106%; in the assay on SW-620 colon, 96.4%; in the assay on MCF7 breast, 98.9%; in the assay with HCT-116 colon it was 94.7%; in the assay on HCC-2998 colon, 109%; in the assay on KM12 colon it was 104%.

For `CC(=O)OC1CC2C(C)(C)OC3CC(=O)OCC32C2CCC3(C)C(=CCC3c3ccoc3)C12C` (configuration not stated), the growth in the assay with SR leukemia was 91.1%; in the assay with RPMI-8226 leukemia it was 72.8%; in the assay on OVCAR-8 ovarian, 108%; with OVCAR-5 ovarian it was 95.9%; in the assay with OVCAR-4 ovarian it was 105%; in the assay on SK-OV-3 ovarian it was 108%. Further, the growth in the assay with IGROV1 ovarian was 58.2%; with OVCAR-3 ovarian, 93.8%; in the assay on HS 578T breast, 93.6%; in the assay on NCI/ADR-RES ovarian, 124%; with T-47D breast it was 88.3%; in the assay on BT-549 breast, 126%. In addition, the growth was 97.8% with MDA-MB-435 melanoma; 112% in the assay with SW-620 colon; 87.8% in the assay with MCF7 breast; 106% in the assay with HCT-116 colon; 80.7% in the assay on HCC-2998 colon; 98.9% in the assay on KM12 colon.

Consider `O=C1Cc2cc(O)ccc2O1`, for which the growth with SR leukemia is 91.8%; with RPMI-8226 leukemia, 96.1%; in the assay with OVCAR-8 ovarian, 102%; with OVCAR-5 ovarian it was 113%; in the assay on OVCAR-4 ovarian, 118%; in the assay on SK-OV-3 ovarian, 99.8%. Moreover, the growth is 104% in the assay with IGROV1 ovarian; 120% in the assay with OVCAR-3 ovarian; 119% in the assay with HS 578T breast; 107% with NCI/ADR-RES ovarian; 101% in the assay with T-47D breast; 109% in the assay with BT-549 breast. Besides, the growth in the assay with MDA-MB-435 melanoma is 105%; with SW-620 colon, 113%; with MCF7 breast, 101%; with HCT-116 colon, 101%; in the assay with HCC-2998 colon, 105%; with KM12 colon it was 112%.
